# Results published in PubChem BioAssay (NCATS).
# “And” between values parts separate entries of the source, which are not always exact repeats. Equal values may be shown once. Records with an inconclusive call do not appear. Entries that show only a call come without a potency. Some structures have more than one record in an assay (separate samples or runs), and their calls can disagree. The source made the active and inactive calls. Unless noted, the call rests on the fitted dose curve; in most records, active means well fitted curve in the direction sought with a large enough effect; inconclusive means small, poorly fitted or top-dose-only effect, or another doubt; inactive means no such curve, though single readings can be large; an effect the other way counts as inactive or inconclusive.
# Columns and labels:
# [1] = Stat Signaling Pathway (AID 446; active means well fitted curve in either direction with a large enough effect, not every such curve was filed as active;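 further: ME-180 cervical cancer cells given 40 pM IL-6 alongside compound; SIE-controlled beta-lactamase reporter measured as 460/530 nm FRET emission ratio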)
# Summary of the method: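 Normalization used AC90 stimulation (300 pM IL-6) and AC90 inhibition (125 nM pan-JAK inhibitor at 40 pM IL-6). The underlying signal is SIE-driven beta-lactamase in ME-180 cells after 5 h IL-6 exposure with compound.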
# [2] = target: Guanine nucleotide-binding protein G(i) subunit alpha-1 (Homo sapiens) (UniProt P63096); assay: qHTS Assay for Inhibitors of RGS12 GoLoco Motif Activity (Green Fluorophore) (AID 879); further: potency means the concentration at half of the fitted maximal effect
# Sequence of Guanine nucleotide-binding protein G(i) subunit alpha-1 (Homo sapiens) (P63096 whole entry, looked up): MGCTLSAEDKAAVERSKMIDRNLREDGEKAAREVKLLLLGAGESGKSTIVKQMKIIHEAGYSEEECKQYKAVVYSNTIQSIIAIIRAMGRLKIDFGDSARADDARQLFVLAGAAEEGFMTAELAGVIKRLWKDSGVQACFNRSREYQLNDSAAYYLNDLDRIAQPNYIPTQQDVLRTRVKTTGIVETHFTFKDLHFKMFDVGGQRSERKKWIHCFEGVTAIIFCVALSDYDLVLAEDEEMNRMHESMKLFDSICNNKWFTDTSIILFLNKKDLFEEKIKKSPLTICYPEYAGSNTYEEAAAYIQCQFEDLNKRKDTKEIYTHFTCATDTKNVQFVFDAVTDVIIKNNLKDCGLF
# Summary of the method: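 A drop in FITC polarization marked displacement of the FITC-tagged RGS12 GoLoco peptide (10 nM) from Gαi1 (50 nM). Compounds were incubated 10 min at room temperature in Tris pH 7.5 buffer containing 150 mM NaCl, 0.1 mM GDP and 0.05% NP40; unlabeled peptide titration served as control.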
# [3] = target: Alpha-galactosidase A (Homo sapiens) (UniProt P06280); assay: Counterscreen for Glucocerebrosidase Inhibitors: qHTS Assay for Human alpha-Galactosidase at pH 4.5 (AID 992)
# Sequence of Alpha-galactosidase A (Homo sapiens) (P06280 whole entry, looked up): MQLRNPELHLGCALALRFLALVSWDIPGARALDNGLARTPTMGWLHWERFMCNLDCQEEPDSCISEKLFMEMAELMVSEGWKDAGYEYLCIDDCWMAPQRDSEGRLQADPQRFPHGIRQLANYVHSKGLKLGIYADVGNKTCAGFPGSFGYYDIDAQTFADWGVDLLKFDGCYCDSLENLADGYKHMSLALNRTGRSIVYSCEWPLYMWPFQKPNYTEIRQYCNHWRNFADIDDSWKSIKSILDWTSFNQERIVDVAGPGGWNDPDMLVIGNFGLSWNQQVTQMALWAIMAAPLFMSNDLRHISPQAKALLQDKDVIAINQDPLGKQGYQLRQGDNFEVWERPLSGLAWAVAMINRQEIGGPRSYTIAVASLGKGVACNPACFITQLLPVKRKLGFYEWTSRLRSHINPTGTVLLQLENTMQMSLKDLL
# Summary of the method: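 Steps: enzyme (2 nM final), then compound across 0.7 nM to 77 uM, then 80 uM fluorogenic galactopyranoside substrate; incubate 20 min at room temperature; quench at pH 10; measure fluorescence at 365/440 nm.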
# [4] = target: Cytochrome P450 2C9 (Homo sapiens) (UniProt P11712); assay: qHTS Assay for Inhibitors and Substrates of Cytochrome P450 2C9 (AID 883); further: nearly all actives have a fitted effect of over 60% in size; further: potency means the concentration at half of the fitted maximal effect
# Sequence of Cytochrome P450 2C9 (Homo sapiens) (P11712 whole entry, looked up): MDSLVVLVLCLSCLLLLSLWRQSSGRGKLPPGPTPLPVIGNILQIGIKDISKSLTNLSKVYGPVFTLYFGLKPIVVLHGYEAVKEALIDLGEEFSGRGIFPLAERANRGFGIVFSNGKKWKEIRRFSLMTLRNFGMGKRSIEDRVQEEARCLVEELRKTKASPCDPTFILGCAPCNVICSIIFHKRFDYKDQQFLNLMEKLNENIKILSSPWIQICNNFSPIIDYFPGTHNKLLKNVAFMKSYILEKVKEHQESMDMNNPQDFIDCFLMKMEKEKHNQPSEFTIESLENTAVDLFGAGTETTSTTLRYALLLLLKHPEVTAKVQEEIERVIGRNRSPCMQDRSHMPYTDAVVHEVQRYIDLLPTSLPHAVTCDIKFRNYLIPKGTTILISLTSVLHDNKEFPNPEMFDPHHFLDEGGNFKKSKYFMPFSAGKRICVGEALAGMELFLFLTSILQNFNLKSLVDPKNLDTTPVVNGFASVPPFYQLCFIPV
# Summary of the method: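 Turnover of Luciferin-H (100uM, KM) by 10nM human CYP2C9 was measured over 60 min at 37C with NADPH regeneration; inhibitors and some substrates reduce luminescence. Data normalized to sulphaphenazole 57uM.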
# [5] = target: Peroxisome proliferator-activated receptor delta (Homo sapiens) (UniProt Q03181); assay: qHTS assay for small molecule agonists of peroxisome proliferator-activated receptor delta signaling (AID 588534; calls by dose curve)
# Sequence of Peroxisome proliferator-activated receptor delta (Homo sapiens) (Q03181 whole entry, looked up): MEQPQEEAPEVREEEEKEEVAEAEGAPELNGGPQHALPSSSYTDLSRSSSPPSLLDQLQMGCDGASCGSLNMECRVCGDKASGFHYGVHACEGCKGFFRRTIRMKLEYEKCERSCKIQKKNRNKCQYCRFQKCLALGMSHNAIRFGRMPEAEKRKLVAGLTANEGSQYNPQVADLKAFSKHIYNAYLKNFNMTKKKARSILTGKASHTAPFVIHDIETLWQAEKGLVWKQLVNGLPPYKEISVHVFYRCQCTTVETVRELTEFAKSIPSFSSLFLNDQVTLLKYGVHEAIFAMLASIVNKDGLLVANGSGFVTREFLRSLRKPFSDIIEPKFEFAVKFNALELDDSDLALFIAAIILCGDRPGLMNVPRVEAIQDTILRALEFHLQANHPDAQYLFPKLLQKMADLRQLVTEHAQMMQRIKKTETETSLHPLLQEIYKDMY
# Summary of the method: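 Titration series tested in agonist mode on beta-lactamase reporter cells; 18 hrs at 37 C after a 5 hr pre-incubation. Readout: CCF4 fluorescence, 2 hrs RT. Hill equation gives EC50 and maximal response.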
# [6] = target: Vitamin D3 receptor (Homo sapiens) (UniProt P11473); assay: qHTS assay for small molecule antagonists of vitamin D receptor signaling (AID 588541; calls by dose curve; further: potency means the concentration at half of the fitted maximal effect)
# Sequence of Vitamin D3 receptor (Homo sapiens) (P11473 whole entry, looked up): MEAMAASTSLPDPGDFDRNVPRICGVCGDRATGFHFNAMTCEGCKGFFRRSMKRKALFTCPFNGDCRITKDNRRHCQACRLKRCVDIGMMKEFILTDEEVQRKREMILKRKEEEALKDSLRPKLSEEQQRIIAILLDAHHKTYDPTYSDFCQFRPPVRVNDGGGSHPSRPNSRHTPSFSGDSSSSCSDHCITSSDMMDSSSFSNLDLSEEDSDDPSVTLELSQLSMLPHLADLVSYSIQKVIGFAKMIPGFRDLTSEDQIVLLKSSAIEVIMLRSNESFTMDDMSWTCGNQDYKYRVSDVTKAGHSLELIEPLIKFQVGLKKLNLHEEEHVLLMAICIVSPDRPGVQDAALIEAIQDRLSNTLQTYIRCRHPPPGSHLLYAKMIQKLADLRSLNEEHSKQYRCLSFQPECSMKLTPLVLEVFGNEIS
# Summary of the method: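 Antagonist-mode beta-lactamase reporter assay: HEK293T VDR-UAS-bla cells were exposed to titrated compound alongside 1-alpha,25-dihydroxyvitamin D3 at 3 nM final for 16 h. Values were normalized to the 50 nM agonist control and DMSO basal, with IC50 and efficacy from Hill equation fits.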
# [7] = target: Thyroid hormone receptor beta (Homo sapiens) (UniProt P10828); assay: qHTS assay for small molecule agonists of thyroid hormone receptor beta signaling (AID 588545; calls by dose curve)
# Sequence of Thyroid hormone receptor beta (Homo sapiens) (P10828 whole entry, looked up): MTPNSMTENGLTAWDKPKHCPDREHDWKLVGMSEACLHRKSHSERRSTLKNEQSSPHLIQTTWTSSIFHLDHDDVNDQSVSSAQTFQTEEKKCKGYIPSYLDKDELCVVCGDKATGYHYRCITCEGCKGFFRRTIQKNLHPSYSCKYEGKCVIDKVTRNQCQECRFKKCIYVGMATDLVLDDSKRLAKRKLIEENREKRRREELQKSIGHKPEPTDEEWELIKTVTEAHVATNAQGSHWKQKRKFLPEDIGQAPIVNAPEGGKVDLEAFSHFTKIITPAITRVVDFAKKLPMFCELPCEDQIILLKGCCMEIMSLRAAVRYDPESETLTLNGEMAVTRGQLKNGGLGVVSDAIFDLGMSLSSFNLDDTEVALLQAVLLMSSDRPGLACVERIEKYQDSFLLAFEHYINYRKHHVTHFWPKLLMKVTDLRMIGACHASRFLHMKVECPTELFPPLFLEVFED
# Summary of the method: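 Efficacy and EC50 values derive from Hill fits of qHTS titration data, normalized to 10 nM T3 and DMSO-only wells. HEK 293 reporter cells were stimulated for 18 hrs at 37 C, with beta-lactamase activity measured by CCF4 fluorescence.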
# [8] = target: Thyroid hormone receptor beta (Homo sapiens) (UniProt P10828); assay: qHTS assay for small molecule antagonists of thyroid hormone receptor beta signaling (AID 588547; active means well fitted inhibition curve with a large enough effect in the signal ratio, with a control signal flat, not every such curve was filed as active; the % refers to the signal ratio;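 further: cells stimulated with 0.4 nM T3 agonist during compound exposure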); settings: TR-UAS-bla HEK293, beta-lactamase ratio, antagonist mode, 18 h
# Summary of the method: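 Inhibition of T3-driven (0.4nM final) beta-lactamase reporter activity was measured over 0.59 nM to 92 uM compound after 18 h at 37 C. The cells were GripTite HEK293 TR-UAS-bla in charcoal/dextran-stripped serum, with CCF4 ratio read-out and IC50 from Hill fits.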
# [9] = qHTS assay for small molecule agonists of the antioxidant response element (ARE) signaling pathway (AID 651741; active means well fitted activation curve with a large enough effect in the signal ratio; the % refers to the signal ratio; further: potency means the concentration at half of the fitted maximal effect)
# Summary of the method: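 Agonist activity is measured as ARE-driven beta-lactamase expression in a stable HepG2 reporter line, using 16 h compound treatment at 37 C and a FRET substrate fluorescence readout after 2 h.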
# [10] = qHTS assay for small molecule activators of the p53 signaling pathway (AID 651743; active means well fitted activation curve with a large enough effect in the signal ratio, not every such curve was filed as active; the % refers to the signal ratio); settings: HCT-116 p53RE-bla, beta-lactamase FRET ratio, 16 h; activation: stronger effect = higher value
# Summary of the method: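 A beta-lactamase reporter under p53 response element control, stably carried by HCT-116 cells, reported pathway activation. Test compounds were applied for 16 hours at 37 C, and fluorescence was measured 2 hours after adding the B/G FRET substrate.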
# [11] = qHTS assay for small molecule activators of the nuclear factor-kappa B (NF-kB) signaling pathway (AID 651749; active means well fitted activation curve with a large enough effect in the signal ratio; the % refers to the signal ratio); settings: NF-kB-bla ME-180 cells, beta-lactamase FRET ratio, 16 h; activation: stronger effect = higher value
# Summary of the method: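 FRET-based beta-lactamase detection in ME-180 cells reports NF-kB response-element-driven transcription following overnight (16 hr) compound treatment.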
# [12] = target: Nuclear receptor ROR-gamma (Homo sapiens) (UniProt P51449); assay: qHTS assay for small molecule antagonists of the retinoid-related orphan receptor gamma (ROR-gamma) signaling pathway (AID 651802); further: potency means the concentration at half of the fitted maximal effect; nearly all actives have a fitted effect of over 60% in size
# Sequence of Nuclear receptor ROR-gamma (Homo sapiens) (P51449 whole entry, looked up): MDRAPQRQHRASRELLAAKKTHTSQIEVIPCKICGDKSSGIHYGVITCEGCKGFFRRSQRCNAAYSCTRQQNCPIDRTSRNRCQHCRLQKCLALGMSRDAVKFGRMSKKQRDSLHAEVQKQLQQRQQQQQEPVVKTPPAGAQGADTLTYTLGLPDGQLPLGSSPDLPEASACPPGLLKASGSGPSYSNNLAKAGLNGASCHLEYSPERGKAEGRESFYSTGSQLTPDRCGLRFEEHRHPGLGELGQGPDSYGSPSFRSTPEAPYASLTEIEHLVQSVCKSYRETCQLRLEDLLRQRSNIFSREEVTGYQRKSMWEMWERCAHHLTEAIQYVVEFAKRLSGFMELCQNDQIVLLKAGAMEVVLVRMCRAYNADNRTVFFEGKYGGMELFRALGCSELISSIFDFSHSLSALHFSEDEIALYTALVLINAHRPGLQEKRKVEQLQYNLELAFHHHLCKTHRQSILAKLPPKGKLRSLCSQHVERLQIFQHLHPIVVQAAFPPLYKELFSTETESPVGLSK
# Summary of the method: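 Luciferase read-out: ONE-Glo luminescence after 30 min at room temperature, following 16hr doxycycline induction at 37C, 5% CO2 of CHO cells with TET-inducible ROR and RORE-LUC reporter; decreased luminescence = reduced reporter activity.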
# [13] = target: Nuclear receptor subfamily 1 group I member 2 (Rattus norvegicus) (UniProt Q9R1A7); assay: qHTS assay for small molecule activators of the rat pregnane X receptor (rPXR) signaling pathway (AID 651751; call rule not given here); settings: rPXR reporter cells, luciferase (One-Glo), 24 h
# Sequence of Nuclear receptor subfamily 1 group I member 2 (Rattus norvegicus) (Q9R1A7 whole entry, looked up): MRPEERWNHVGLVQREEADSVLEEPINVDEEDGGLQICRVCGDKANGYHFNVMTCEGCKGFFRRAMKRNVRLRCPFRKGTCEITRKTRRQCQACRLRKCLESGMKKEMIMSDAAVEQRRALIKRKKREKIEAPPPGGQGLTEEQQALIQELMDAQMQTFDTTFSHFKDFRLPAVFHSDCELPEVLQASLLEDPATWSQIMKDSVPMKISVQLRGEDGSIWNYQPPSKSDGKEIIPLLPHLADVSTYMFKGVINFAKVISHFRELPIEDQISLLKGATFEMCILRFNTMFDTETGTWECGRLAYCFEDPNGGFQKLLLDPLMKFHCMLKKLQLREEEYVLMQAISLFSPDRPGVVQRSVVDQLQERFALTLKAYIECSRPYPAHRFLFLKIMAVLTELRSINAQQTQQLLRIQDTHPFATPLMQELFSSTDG
# [14] = qHTS assay for small molecule activators of the human pregnane X receptor (PXR) signaling pathway (AID 720659; call rule not given here)
# [15] = Cellular Toxicity (caspase-3) Jurkat (AID 655); settings: Jurkat caspase-3 activation, luminescence; caspase-3 activation: at 92.2 µM (top of the series), DMSO = 0%, tamoxifen = 100%;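 further: cells exposed to compound for 16 h at 37 °C before reading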
# Summary of the method: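 Luminescent Caspase-Glo 3/7 read-out (20 min, room temperature) after 16 h compound treatment at 37 C of 5000 Jurkat cells per well. AC50 derived by Hill-equation fitting, scaled between DMSO basal and 100 uM tamoxifen stimulation.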
# [16] = Cell Viability - LYMP2-026 (AID 989);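 further: potency means the concentration at half of the fitted maximal effect; cells exposed to compound for 24 h at 37 °C; nearly all actives have a fitted effect of over 50% in size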
# Summary of the method: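 qHTS cytotoxicity: 2500 cells/well, 5 hr 37 C, compound 24 hr 37 C, CellTiter-Glo 30 min RT, luminescence. Tetraoctylammonium bromide positive control. AC50 via standard Hill fit.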
# [17] = target: Vitamin D3 receptor (Homo sapiens) (UniProt P11473); assay: qHTS assay for small molecule agonists of vitamin D receptor signaling (AID 588543; calls by dose curve)
# Summary of the method: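 Agonist-mode beta-lactamase reporter: HEK293T VDR-UAS-bla cells in charcoal-stripped 2% FBS, compound series 16 h 37 C, CCF4 2 h RT. EC50 from Hill fit, scaled against DMSO and 50 nM calcitriol control.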
# [18] = qHTS assay for small molecule antagonists of retinoid X receptor alpha signaling (AID 588546; active means well fitted inhibition curve with a large enough effect in the signal ratio, with a control signal flat, not every such curve was filed as active; the % refers to the signal ratio;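 further: cells stimulated with 9-cis-retinoic acid as agonist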); settings: HEK293T RXRa-UAS-bla, beta-lactamase ratio, antagonist mode; measured here: W530 green channel, cytotoxicity proxy
# Summary of the method: (§1)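 Beta-lactamase reporter inhibition, read as CCF4 fluorescence ratio (ex 405, em 460/530 nm) after 2 h at RT. HEK293T UAS-bla cells, 2500/well, were stimulated with 9-cis-RA at 500 or 100 nM final alongside test compound for 18 h at 37 C.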
# [19] = target: Retinoic acid receptor RXR-alpha (Homo sapiens) (UniProt P19793); assay: as above; settings: HEK293T RXRa-UAS-bla, beta-lactamase ratio, antagonist mode
# Sequence of Retinoic acid receptor RXR-alpha (Homo sapiens) (P19793 whole entry, looked up): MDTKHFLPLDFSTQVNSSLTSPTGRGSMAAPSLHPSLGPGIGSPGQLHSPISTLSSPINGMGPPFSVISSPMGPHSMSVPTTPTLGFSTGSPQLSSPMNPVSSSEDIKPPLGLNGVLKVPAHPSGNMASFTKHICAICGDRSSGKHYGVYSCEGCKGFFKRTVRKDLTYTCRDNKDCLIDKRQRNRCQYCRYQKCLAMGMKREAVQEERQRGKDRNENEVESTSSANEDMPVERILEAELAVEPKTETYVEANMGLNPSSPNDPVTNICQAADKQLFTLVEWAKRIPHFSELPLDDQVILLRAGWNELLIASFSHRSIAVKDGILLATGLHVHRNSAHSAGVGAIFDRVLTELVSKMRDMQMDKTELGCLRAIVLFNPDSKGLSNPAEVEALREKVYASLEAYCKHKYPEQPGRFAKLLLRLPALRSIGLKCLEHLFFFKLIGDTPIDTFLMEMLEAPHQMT
# Summary of the method: as §1
# [20] = qHTS assay for small molecule antagonists of the retinoid-related orphan receptor gamma (ROR-gamma) signaling pathway - cell viability counter screen (AID 720652; active means well fitted curve in the direction sought with a large enough effect in the repeat runs; an effect the other way counts as inactive or inconclusive;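 further: potency means the concentration at half of the fitted maximal effect; compound exposure lasted 16 hr before ATP read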)
# Summary of the method: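 CHO RORE-LUC/TET-ROR line, 1,000 cells/well, 37 C 5% CO2 5 hr; cpd or DMSO + doxycycline induction, 16 hr. CellTiter-Glo, 30 min RT, luminescence = ATP content.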
structure (smiles),measurement,setting,value
CC(C)[C@H]1C(=O)N2CCC[C@H]2[C@]2(O)O[C@](NC(=O)[C@@H]3C=C4c5cccc6[nH]cc(c56)C[C@H]4N(C)C3)(C(C)C)C(=O)N12,outcome,[1],inactive
N[C@@H](Cc1cc(O)c(O)cc1O)C(=O)O,Potency,[2],15.8 µM (active)
same,outcome,[3],inactive
c1cc2c(cc1[C@H]1OC[C@H]3[C@@H]1CO[C@H]3c1ccc3c(c1)OCO3)OCO2,Potency,[4],3.98 µM (active)
C=C[C@@H]1CN2CC[C@H]1C[C@H]2[C@@H](O)c1ccnc2ccccc12,Potency,[4],inactive
COC[C@@H]1OC(=O)c2coc3c2[C@]1(C)C1=C(C3=O)[C@H]2CCC(=O)[C@]2(C)C[C@@H]1OC(C)=O,Potency,[4],inactive
CN1[C@@H]2CC[C@H]1CC(O[C@@H](c1ccccc1)c1ccccc1N)C2 (stereo not given in full),Potency,[2],inactive
same,outcome,[3],inactive
O=c1cccc2n1C[C@H]1C[C@@H]2CN(CCO)C1,Potency,[4],inactive
CN1CC=C2C(C#N)=C(N)C(C#N)(C#N)C(c3ccncc3)C2C1 (stereo not given),outcome,[1],inactive
NC(=O)c1ccc(OC[C@H](O)CN2CC=C(c3ccc(F)cc3)CC2)cc1,Potency,[2],inactive
same,outcome,[3],inactive
C=CCn1c(O)c(C=Nc2ccc(N(CC)CC)cc2)c(=O)[nH]c1=O,outcome,[1],inactive
CC(=O)N1C[C@@H]2C[C@H](C1)c1cccc(=O)n1C2,Potency,[4],inactive
C[C@]1(C(=O)O)[C@@H]2CC[C@@H](O2)[C@@]1(C)C(=O)O,Potency,[2],inactive
same,outcome,[3],inactive
C[C@]12Cc3cn4c(nc3C=C1CC[C@H]1[C@@H]2CC[C@@]2(C)[C@H]1CC[C@@]2(O)C#N)nc1ccccc14,Potency,[2],inactive
same,outcome,[3],inactive
Ic1ccccc1CN[C@@H]1C2CCN(CC2)[C@H]1C(c1ccccc1)c1ccccc1,Potency,[2],inactive
same,outcome,[3],inactive
O=C(COc1ccc2ccccc2c1)N1CCN(C2CCN(Cc3ccccc3)CC2)CC1,outcome,[1],inactive
C=C(C)[C@H]1Cc2c(ccc3c2O[C@H]2COc4cc(OC)c(OC)cc4[C@@H]2C3=O)O1,Potency,[2],inactive
same,outcome,[3],inactive
COc1ccc(OC)c([C@@H](O)[C@H](C)NC(C)(C)C)c1,outcome,[1],inactive
O=C(CCCN1CCC2(CC1)C(=O)N(CCc1ccc(N=C=S)cc1)CN2c1ccccc1)c1ccc(F)cc1,outcome,[1],inactive
same,Potency,[4],inactive
CCCN1CCC[C@H](c2cccc(C#N)c2)C1,outcome,[1],inactive
same,Potency,[2],inactive
same,outcome,[3],inactive
NCC[Se][Se]CCN,outcome,[1],inactive
C[N+]1(C)[C@@H]2CC(OC(=O)[C@@H](CO)c3ccccc3)C[C@@H]1[C@H]1O[C@H]12 (stereo not given in full),outcome,[1],inactive
C[C@@]12CC[C@H](O)C[C@@H]1CC[C@H]1[C@H]2C[C@@H](O)[C@]2(C)[C@@H](C3=CC(=O)OC3)CC[C@@]12O,Potency,[4],inactive
CCCc1cc2c(n1Cc1cccc(Cl)c1)C(C)C1CN(C(=O)c3ccccc3)C(C)(C(=O)OC)C21 (stereo not given),Potency,[4],5.01 µM (active)
C(=NC1CCCCC1)=NC1CCCCC1,outcome,[5],inactive
same,Potency,[6],inactive
same,Potency,[7],inactive
same,activity change % (negative = inhibition),[8],-20.1% (inactive) and -3.06% (inactive)
same,Potency,[9],24.3 µM (active)
same,activation,[10],5% (inactive)
same,activation,[11],0.442% (inactive) and -0.633% (inactive)
same,Potency,[12],18.8 µM (active)
same,max response,[13],0.443% (inactive) and 0.275% (inactive)
same,outcome,[14],inactive
Oc1c(Cl)cc(Cl)cc1Cl,activation,[10],-6.01% (inactive) and -1.45% (inactive)
O=C(CCl)c1ccccc1,caspase-3 activation,[15],-8.71% (inactive)
same,Potency,[16],12.6 µM (active)
same,outcome,[5],inactive
same,Potency,[6],35.5 µM (active) and inactive
same,outcome,[17],inactive
same,Potency,[7],inactive
same,max response,[18],-13.4%
same,max response,[19],9.61% (inactive)
same,activity change % (negative = inhibition),[8],-10.9% (inactive)
same,Potency,[9],61.1 µM (active)
same,activation,[10],2.08% (inactive)
same,activation,[11],0.721% (inactive)
same,Potency,[12],16.8 µM (active)
same,Potency,[20],29.8 µM (active)
same,max response,[13],-5.24% (inactive) and -3.68% (inactive)
same,outcome,[14],inactive
